Assay results as given in PubChem BioAssay AID2014 (Sanford-Burnham Center for Chemical Genomics, 2009).
The whole screen tested about 290,000 compounds, of which about 3,000 (1%) were called active. The rule behind the calls is not given here. The entries come from a sample that favours actives as a whole.

Target: Polyadenylate-binding protein 1 (Homo sapiens) (UniProt P11940)
Assay: PABP poly(A) RNA binding inhibitors, primary screen, biochemical, fluorescence polarization, uHTS (AID 2014);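 note: calls also rest on retests at 20 µM and on dose response follow-up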
Details: stronger effect = higher value

Sequence of Polyadenylate-binding protein 1 (Homo sapiens) (P11940 whole entry, looked up): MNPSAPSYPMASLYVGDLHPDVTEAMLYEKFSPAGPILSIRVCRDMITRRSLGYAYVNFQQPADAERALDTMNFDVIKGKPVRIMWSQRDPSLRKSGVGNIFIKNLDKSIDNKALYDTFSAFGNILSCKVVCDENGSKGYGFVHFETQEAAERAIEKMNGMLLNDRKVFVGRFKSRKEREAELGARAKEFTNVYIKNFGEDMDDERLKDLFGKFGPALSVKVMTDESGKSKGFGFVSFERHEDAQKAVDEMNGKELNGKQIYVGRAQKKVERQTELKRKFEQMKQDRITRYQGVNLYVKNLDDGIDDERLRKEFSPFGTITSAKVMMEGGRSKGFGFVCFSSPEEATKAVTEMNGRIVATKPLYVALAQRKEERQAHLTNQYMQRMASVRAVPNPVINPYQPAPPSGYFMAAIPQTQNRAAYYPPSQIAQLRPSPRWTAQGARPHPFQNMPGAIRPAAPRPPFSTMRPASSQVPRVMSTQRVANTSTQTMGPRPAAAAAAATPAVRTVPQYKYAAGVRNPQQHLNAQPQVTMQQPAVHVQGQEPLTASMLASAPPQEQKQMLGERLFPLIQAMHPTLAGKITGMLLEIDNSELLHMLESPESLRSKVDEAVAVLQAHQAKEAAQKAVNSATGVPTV

Question: For COc1ccc(NC(=O)/C(C#N)=C\c2cc(OC)c(OCc3ccc(C(=O)O)cc3)cc2Br)cc1, which inhibition (at 35 µM) is on record?
Answer: 7.9% (inactive)

Question: Cc1c(CC(=O)NCCCCCC(=O)O)c(=O)oc2cc3occ(-c4ccccc4)c3cc12 was tested. Which inhibition (at 35 µM) did it give?
Answer: 15.4% (inactive)

Question: How did the inhibition (at 35 µM) turn out when COC(=O)CCCC1=CC2=CC(=O)C(C)(OC(=O)c3cccs3)C(=O)C2=CN1CC1CC1 (configuration not stated) was run?
Answer: 32.8% (inactive)

Question: Nc1nc(-c2ccccc2)cc(-c2ccccc2)n1 was tested. Which inhibition (at 35 µM) did it give?
Answer: 9.3% (inactive)

Question: For Cc1ccc(Cn2c(C)nc3c(c2=O)c2nc4ccccc4nc2n3Cc2ccco2)cc1, which inhibition (at 35 µM) is on record?
Answer: 17.9% (inactive)

Question: For CCN(CC)c1ccc2cc(C(N)=O)/c(=N\NC(=O)c3ccncc3)oc2c1, which inhibition (at 35 µM) is on record?
Answer: 1.8% (inactive)

Question: How did the inhibition (at 35 µM) turn out when CN1C(=O)/C(=C/c2ccco2)SC1=Nc1cccc(C(=O)O)c1 was run?
Answer: -1.6% (active)

Question: What about the inhibition (confirmation repeats, at 20 µM) of the same molecule?
Answer: 78.4%

Question: For Cc1ccc(C(=O)NC2CCN(C(=O)Nc3ccccc3Cl)CC2)cc1, which inhibition (at 35 µM) is on record?
Answer: 8.2% (inactive)

Question: Cc1ccc(S(=O)(=O)N(CC(=O)NCc2ccco2)c2ccccc2C)cc1 was tested. Which inhibition (at 35 µM) did it give?
Answer: 3% (inactive)

Question: How did the inhibition (at 35 µM) turn out when Cc1ccc(N(Cc2cc(=O)[nH]c3ccccc23)C(=O)CCl)cc1 was run?
Answer: 3% (inactive)

Question: How did the inhibition (at 35 µM) turn out when CCOC(=O)C1(CCOc2ccccc2)CCN(Cc2cc(OC)cc(OC)c2)CC1 was run?
Answer: 10.8% (inactive)

Question: CCOc1cnc(C(=O)NNC(=O)c2ccccc2Br)o1 was tested. Which inhibition (at 35 µM) did it give?
Answer: 12.8% (active)

Question: What about the inhibition (confirmation repeats, at 20 µM) of the same molecule?
Answer: 95.2%

Question: With O=C(NC1CC1)C(Cc1ccccc1)NS(=O)(=O)c1ccccc1F (configuration not stated) as the molecule, how does the inhibition (at 35 µM) read?
Answer: -3.9% (inactive)

Question: How did the inhibition (at 35 µM) turn out when O=C1CC(N2CCN(c3ccc(F)cc3)CC2)C(=O)N1c1ccccc1 (configuration not stated) was run?
Answer: 48.8% (inactive)

Question: How did the inhibition (at 35 µM) turn out when CC(=O)c1ccc(OC(=O)N2CCOCC2)cc1 was run?
Answer: -1.2% (inactive)

Question: Which inhibition (at 35 µM) does the source give for CCn1cc(C(=O)N2CC(C)CC(C)C2)c(=O)c2cc(S(=O)(=O)N3CCCC3)ccc21 (configuration not stated) here?
Answer: -11.3% (inactive)

Question: For CCOC(=O)N1CCN(Cc2nc3cc(NC(=O)CC)ccc3n2CC)CC1, which inhibition (at 35 µM) is on record?
Answer: 1.3% (inactive)

Question: CCOc1ccc(Br)cc1S(=O)(=O)N1CCC(C(=O)O)CC1 was tested. Which inhibition (at 35 µM) did it give?
Answer: -2.2% (inactive)

Question: S=C(NCc1ccco1)Nc1ccc2c(c1)OCCO2 was tested. Which inhibition (at 35 µM) did it give?
Answer: 76.8% (active)

Question: What about the inhibition (confirmation repeats, at 20 µM) of the same molecule?
Answer: 58.4%

Question: How did the inhibition (at 35 µM) turn out when CCOC(=O)N1CCN(C(=O)COc2ccc(Br)cc2)CC1 was run?
Answer: -4.7% (inactive)

Question: Which inhibition (at 35 µM) does the source give for Cc1ccc(CCC(=O)Nc2ncc(Cc3cc(Cl)ccc3Cl)s2)o1 here?
Answer: 29.5% (inactive)

Question: What does the source list for COc1ccc(C(CNC(=O)c2ccc(S(=O)(=O)Nc3ccccc3F)cc2)N(C)C)cc1 (configuration not stated)?
Answer: inhibition (at 35 µM): 53.4% (active); inhibition (confirmation repeats, at 20 µM): 116%

Question: How did the inhibition (at 35 µM) turn out when COc1ccc(Cc2nnc(SCC(=O)Nc3ccc(C)c(C)c3)o2)cc1OC was run?
Answer: -6.8% (inactive)

Question: With COc1cc(NC(=O)c2ccc(-c3csc(C)n3)cc2)c(OC)cc1Cl as the molecule, how does the inhibition (at 35 µM) read?
Answer: 7.9% (inactive)

Question: How did the inhibition (at 35 µM) turn out when CCOC(=O)c1sc2nc(CSc3ccccc3)[nH]c(=O)c2c1C was run?
Answer: 9.6% (inactive)

Question: Cc1ccc(Nc2nc(Cl)c(C=O)s2)cc1 was tested. Which inhibition (at 35 µM) did it give?
Answer: 40.3% (inactive)

Question: What about the inhibition (confirmation repeats, at 20 µM) of the same molecule?
Answer: 44.5%

Question: How did the inhibition (at 35 µM) turn out when Cc1ccc(C(=O)NC2CCN(C(=O)Nc3ccc(F)cc3)CC2)cc1 was run?
Answer: 10.6% (inactive)

Question: Which results are given for COc1ccccc1C1=Nc2cccc3cccc(c23)N1?
Answer: inhibition (at 35 µM): 65.3% (active); inhibition (confirmation repeats, at 20 µM): 86.4%

Question: With CC1CCCCN1C(=O)CCS(=O)(=O)Cc1ccccc1 (configuration not stated) as the molecule, how does the inhibition (at 35 µM) read?
Answer: 9.6% (inactive)

Question: With O=C(NCc1ccccn1)c1ccc2nc(-c3ccco3)c(-c3ccco3)nc2c1 as the molecule, how does the inhibition (at 35 µM) read?
Answer: 77.7% (active)

Question: For COc1ccc(O)c(C(=O)c2cnc3c(c2)c(-c2ccc(F)cc2)c(C#N)c(=O)n3C)c1, which inhibition (at 35 µM) is on record?
Answer: 7.5% (inactive)
